Molecules are shown by their SMILES.

The source of these data is PMC5540273 (PLoS ONE, 2017).

Some test systems named below: PAK2; PAK3; PAK4; PAK6; PAK7; PDGFRA; PDGFRB; PDPK1; PFTAIRE2; PHKG1; PHKG2; PIK3C2B; PIK3C2G; PIK3CA; PIK3CB; PIK3CD.
What all share (details): concentration: 1 μM, replicates: in singlicate; n = 1
For another test, the system named is T1, PCTK1.
T1 construct: gene CDK16

In the next test the test system is T2, PCTK2.
T2 construct: gene CDK17

The next test deals with T3, PCTK3.
T3 construct: gene CDK18

The test system of the next test is T4, PFTK1.
T4 construct: gene CDK14
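Note: KINOMEscan kinase panel screen.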

In the case of `CC(C)(C)c1ccc(C(=O)Nc2cn3cc(-c4ccccc4)ccc3n2)cc1`, the “%Inh” value with PAK2 is 0%; in the test on PAK3 it was 8%; in the test with PAK4 it was 1%; in the test with PAK6 it was 0%; in the test on PAK7, 6%; in the test with PCTK1 it was 0%. Further, the “%Inh” value worked out at 0% in the test with PCTK2; 0% with PCTK3; 41% with PDGFRA; 93% in the test with PDGFRB; 0% in the test on PDPK1; 0% with PFTAIRE2. Besides, the “%Inh” value with PFTK1 is reported as 0%; with PHKG1 it was 4%; in the test on PHKG2, 2%; in the test with PIK3C2B, 0%; in the test on PIK3C2G it was 0%; with PIK3CA, 0%. The “%Inh” value with PIK3CB turned out to be 14%; with PIK3CD it was 0%.
As to `Nc1nc(N)c2nc(-c3ccccc3)[nH]c2n1` [SKF-12778], the “%Inh” value in the test on PAK2 was 0%; with PAK3 it was 0%; in the test on PAK4 it was 13%; in the test on PAK6, 0%; in the test on PAK7 it was 5%; with PCTK1, 5%. Further, the “%Inh” value with PCTK2 is 0%; with PCTK3, 0%; with PDGFRA it was 0%; in the test on PDGFRB, 14%; in the test with PDPK1, 14%; in the test on PFTAIRE2, 6%. Moreover, the “%Inh” value in the test with PFTK1 worked out at 9%; in the test with PHKG1, 0%; in the test with PHKG2, 0%; in the test with PIK3C2B it was 0%; with PIK3C2G, 68%; in the test on PIK3CA it was 6%. In addition, the “%Inh” value worked out at 0% in the test with PIK3CB and 21% in the test on PIK3CD.
As for `COC(=O)c1c(-c2ccccc2)c2cc(Br)ccc2c(=O)n1Cc1ccc(NC(=O)CCC(=O)O)cc1`, the “%Inh” value is 17% in the test with PAK2; 0% in the test with PAK3; 2% with PAK4; 18% in the test with PAK6; 2% in the test on PAK7; 15% in the test with PCTK1. The “%Inh” value in the test with PCTK2 was found to be 7%; with PCTK3, 0%; in the test on PDGFRA it was 16%; in the test with PDGFRB it was 57%; in the test with PDPK1 it was 0%; with PFTAIRE2, 17%. Also, the “%Inh” value in the test with PFTK1 came out at 0%; in the test with PHKG1, 0%; in the test with PHKG2, 0%; with PIK3C2B, 0%; with PIK3C2G, 1%; in the test on PIK3CA, 0%. Further, the entries for the “%Inh” value in the test on PIK3CB and in the test on PIK3CD were 24% and 0%, respectively.
For `CCc1ccc(-c2ccc3c(c2)-c2nn(C)cc2S(=O)(=O)N3C)cc1`, the “%Inh” value in the test with PAK2 came out at 11%; with PAK3, 0%; in the test on PAK4 it was 0%; in the test with PAK6, 9%; in the test on PAK7 it was 0%; with PCTK1 it was 0%. For the same molecule, the “%Inh” value in the test with PCTK2 worked out at 0%; with PCTK3 it was 0%; in the test on PDGFRA, 0%; with PDGFRB, 0%; in the test on PDPK1, 23%; with PFTAIRE2, 0%. For the same molecule, the “%Inh” value with PFTK1 was 9%; with PHKG1, 0%; in the test on PHKG2 it was 0%; in the test with PIK3C2B it was 0%; with PIK3C2G, 0%; with PIK3CA it was 0%. The “%Inh” value in the test on PIK3CB and in the test on PIK3CD was 0% each time.
Turning to `Cc1ccc(Oc2ccc(Nc3ncnc4cc[nH]c34)cc2C)cn1`, the “%Inh” value in the test on PAK2 was determined as 37%; in the test with PAK3, 4%; with PAK4 it was 25%; with PAK6 it was 27%; with PAK7, 0%; in the test on PCTK1 it was 0%. Moreover, the “%Inh” value in the test with PCTK2 worked out at 8%; in the test on PCTK3, 2%; with PDGFRA, 49%; with PDGFRB it was 21%; in the test on PDPK1, 25%; with PFTAIRE2, 7%. Also, the “%Inh” value is reported as 0% with PFTK1; 0% in the test with PHKG1; 0% in the test on PHKG2; 24% with PIK3C2B; 60% with PIK3C2G; 5% in the test with PIK3CA. Also, the “%Inh” value in the test with PIK3CB came to 57%; in the test on PIK3CD it was 54%.
Consider `Nc1nc(-c2ccccc2F)c(-c2ccnc3ccccc23)s1` [GW560459], for which the “%Inh” value was determined as 18% with PAK2; 14% in the test on PAK3; 0% with PAK4; 0% in the test with PAK6; 0% in the test on PAK7; 9% with PCTK1. Further, the “%Inh” value in the test on PCTK2 was determined as 0%; in the test with PCTK3, 13%; in the test with PDGFRA it was 0%; in the test on PDGFRB, 6%; with PDPK1 it was 0%; in the test with PFTAIRE2, 12%. Also, the “%Inh” value in the test with PFTK1 was 5%; with PHKG1 it was 7%; in the test with PHKG2, 0%; with PIK3C2B, 0%; in the test on PIK3C2G it was 0%; in the test on PIK3CA, 0%. The “%Inh” value amounted to 0% in the test with PIK3CB and 12% with PIK3CD.
Turning to `CCC(=O)c1c(-c2ccccc2)c2cc(Cl)ccc2c(=O)n1Cc1ccc(C(=O)O)cc1`, the “%Inh” value in the test with PAK2, in the test on PAK3, with PAK4, with PAK6, in the test on PAK7 and in the test with PCTK1 was 0% in each case. For the same molecule, the “%Inh” value is on record as 0% in the test with PCTK2; 0% in the test on PCTK3; 19% in the test with PDGFRA; 58% in the test on PDGFRB; 0% with PDPK1; 0% with PFTAIRE2. Moreover, the “%Inh” value in the test on PFTK1, in the test with PHKG1, in the test with PHKG2, with PIK3C2B, in the test on PIK3C2G and with PIK3CA was 0% each time. For the same molecule, the “%Inh” value in the test with PIK3CB came to 3%; with PIK3CD it was 0%.
For the molecule `COc1cc2ncn(-c3cc(OCc4ccncc4)c(C(N)=O)s3)c2cc1OC` [GSK336313], the “%Inh” value in the test on PAK2 is listed as 3%; in the test on PAK3, 0%; in the test with PAK4 it was 0%; with PAK6, 4%; in the test on PAK7, 0%; in the test on PCTK1, 9%. Also, the “%Inh” value amounted to 0% in the test on PCTK2; 18% in the test on PCTK3; 0% in the test with PDGFRA; 27% with PDGFRB; 0% in the test with PDPK1; 27% in the test with PFTAIRE2. Moreover, the “%Inh” value in the test with PFTK1 amounted to 16%; in the test with PHKG1, 0%; in the test on PHKG2, 0%; in the test with PIK3C2B it was 0%; in the test on PIK3C2G it was 0%; in the test with PIK3CA it was 1%. In addition, the “%Inh” value in the test on PIK3CB and with PIK3CD was 0% each time.
Take `CCS(=O)c1ccc(-c2coc3ccc(-c4nnc(C)o4)cc23)cc1` (centres unmarked): the “%Inh” value in the test with PAK2 is 0%; with PAK3, 33%; in the test on PAK4, 0%; in the test with PAK6, 20%; with PAK7 it was 0%; in the test on PCTK1, 0%. The “%Inh” value in the test with PCTK2 is given as 0%; with PCTK3, 2%; with PDGFRA it was 0%; in the test on PDGFRB, 0%; in the test on PDPK1, 0%; with PFTAIRE2 it was 0%. In addition, the “%Inh” value in the test with PFTK1 is listed as 9%; with PHKG1, 0%; in the test on PHKG2 it was 0%; in the test on PIK3C2B, 0%; with PIK3C2G it was 15%; in the test on PIK3CA, 0%. The entries for the “%Inh” value with PIK3CB and in the test with PIK3CD were 32% and 12%, respectively.
With `Cc1nnc(-c2ccc(C)c(-c3ccc(C(=O)O)cc3)c2)o1` [GW608005], the “%Inh” value came to 9% with PAK2; 0% in the test with PAK3; 0% with PAK4; 0% with PAK6; 0% in the test with PAK7; 0% with PCTK1. Also, the “%Inh” value was 0% with PCTK2; 2% with PCTK3; 0% with PDGFRA; 4% with PDGFRB; 4% with PDPK1; 11% with PFTAIRE2. Besides, the “%Inh” value in the test with PFTK1 is given as 0%; in the test on PHKG1, 2%; in the test on PHKG2, 0%; in the test with PIK3C2B it was 0%; with PIK3C2G, 3%; in the test with PIK3CA it was 0%. For the same molecule, the “%Inh” value with PIK3CB amounted to 0%; in the test with PIK3CD it was 6%.
